Results reported in ChEMBL document CHEMBL3988442, “University of Dundee, Small-Polar-MMV Screening Library” (2021).

Species on record: Homo sapiens
Experiment: To identify inhibition of the IFN signalling (Jak-Stat) pathway via expression of an eGFP reporter gene under the control of an IFN-stimulated response element (ISRE) containing MxA promoter.
Format: functional
Parameters: scale not given: direction of the effect not stated beside the values
Settings: 30 µM

| SMILES | Percent Effect [%] |
| --- | --- |
| O=C(NCCNc1ncccn1)N1CCN(Cc2cccnc2)CC1 | 2.94 |
| CC(C)N1CCC(N2CCN(C3CCC3)CC2CCO)CC1 (stereo not given) | -10.3 |
| COc1ccc(CN2CCCC(Cn3nc(C)nc3C)C2)cc1F (stereo not given) | 5.94 |
| Cc1cnn(CCCNC(=O)N2CCCCC(N3CCCC3)C2)c1 (stereo not given) | 8.88 |
| CCn1cc(NC(=O)NCC(c2cccs2)N(C)C)cn1 (stereo not given) | 2.58 |
| c1cnn(Cc2cn3c(n2)CN(Cc2nccs2)CC3)c1 | 4.15 |
| CCc1noc(C2CCN(C(=O)CCn3nc(C)cc3C)CC2)n1 | -6.48 |
| CC(C#N)CSc1ccccc1NCC(=O)Nc1ccc(F)cc1 (stereo not given) | 3.15 |
| CCc1nc(CN2CCCC(NCc3nnc(C4CC4)o3)C2)no1 (stereo not given) | -0.806 |
| CCc1ccc(CCC(=O)N2CCOCC2c2ncon2)cc1 (stereo not given) | 13.7 |
| CC(=O)N1CCN(c2cc(C3CN(C)CCO3)nc(C)n2)CC1 (stereo not given) | 12.3 |
| CN(C)CC1CSCCCN1C(=O)Nc1ccc(C(C)(C)C)cc1 (stereo not given) | 13.1 |
| Cc1n[nH]c(C2CN(C(=O)c3ccco3)CCO2)n1 (stereo not given) | 25.8 |
| Clc1ccccc1C1(c2ccnc(CC3CC3)n2)CCNCC1 | -7.99 |
| Cc1cc2cc(C(=O)N[C@@H]3CC[C@@H](N4CCOCC4)[C@@H]3O)ccc2o1 | 29.4 |
| CC(C)c1nnc2n1CCN(CC(=O)Nc1nncs1)C2 | -15.7 |
| CCc1noc(C)c1C(=O)N1CCCC1c1c(C)nn(C)c1OC (stereo not given) | -17.3 |
| COc1cc(C)nc(N2CCN(C(=O)c3ccc[nH]3)CC2)n1 | 17.1 |
| O=C(NCc1cccnc1)C1CC(=O)N(CC2CC2)C1 (stereo not given) | 4.16 |
| Fc1ccc(CN2CCO[C@H]3[C@H](OCC4CC4)CC[C@@H]32)cc1 | -14.2 |

| SMILES | Percent Effect [%] |
| --- | --- |
| COCCN1CCC2(CCCN(C(=O)c3cnoc3C)C2)C1=O (stereo not given) | 0.796 |
| CC(C)CCN1CCNC(=O)C1CC(=O)N1CCc2sccc2C1 (stereo not given) | -17.6 |
| O=C(CN1CCCCC1Cn1cncn1)NC1CCN(C2CC2)CC1 (stereo not given) | 2.27 |
| COCCC(=O)N1CCC2(COCc3cnc(-c4ccccc4)nc32)C1 (stereo not given) | 6.76 |
| Cc1cc(CN2CCc3nn(C(C)C)c(=O)cc3C2)no1 | -0.957 |
| Cc1cccc(Cn2ccc(NS(C)(=O)=O)n2)c1 | 0.107 |
| CN1CCN(Cc2ccccc2CNC(=O)c2ccc(Br)cc2F)CC1 | 9.27 |
| CCCC(=O)N1CCC(O)(Cn2c(CC)nc3ccccc3c2=O)CC1 | 17.3 |
| CN(CC1(O)CCCCC1)C1CCCN(Cc2noc(C3CC3)n2)C1 (stereo not given) | 10.4 |
| Cc1ccc(N2CCCN(C(=O)C(C(C)C)n3cncn3)CC2)nn1 (stereo not given) | 9.49 |
| CCc1nnc(CNCC2CCCN2c2cccnn2)o1 (stereo not given) | 3.42 |
| Cc1cc(NC(=O)CN2CCc3nn(C)c(=O)cc3C2)on1 | 0.181 |
| CCc1c(C(=O)NCC(=O)OCC2CC2)cnn1-c1ccc(C)cc1 | 29 |
| Fc1ccc(CN2CCCN(Cc3cscn3)CC2)cc1 | 30.6 |
| Cc1cc(C)n(CC(=O)N2CCC(NS(C)(=O)=O)CC2)n1 | -0.413 |
| CC(=O)NCCNC(=O)CN1CCN(Cc2nccn2C)C(C)C1 (stereo not given) | 0.801 |
| CSCCCN1CCCC1c1noc(C)n1 (stereo not given) | 19.4 |
| CCn1ccnc1CN1CCC(CNC(=O)c2ccc(C)nc2)C1 (stereo not given) | 15.6 |
| CC(=O)N1CC(Cc2nccc3ccn(C)c23)C1 | 1.82 |
| NC(=O)CN1CCC(NC(=O)c2ccn(-c3cccc(F)c3)n2)CC1 | 0.719 |
